Experimental findings from PubChem BioAssay (Tox21) are described below.

Assay [1] is described as follows: qHTS assay to identify small molecule agonists of the vitamin D receptor (VDR) signaling pathway - cell viability counter screen (AID 743224). Further: series mostly up to about 63 µM; nearly all actives have a fitted effect of over 50% in size. An outline of the steps: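 Cells: VDR-bla, 2,000/well, settled 4 h. Treatment: compounds in DMSO, 16 h, 37C/5% CO2. Readout: CellTiter-Glo luminescence after 30 min RT.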
On the technique in general: In qHTS, concentration-response curves come from the screen itself.

Assay [2] in a line: qHTS assay to identify small molecule antagonists of the vitamin D receptor (VDR) signaling pathway - cell viability counter screen (AID 743225). Further: nearly all actives have a fitted effect of over 50% in size. Put shortly:
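HEK293T VDR-bla; cpd + 1a,25-(OH)2D3 3 nM final, 16 h 37C/5% CO2; B/G FRET substrate 2 h RT; then CellTiter-Glo 30 min RT, luminescence.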

A short description of assay [3]: qHTS assay to identify small molecule agonists of the NFkB signaling pathway (AID 1159509; active means well fitted curve in the direction sought with a large enough effect in the signal ratio in the repeat runs, not every such curve was filed as active; the % refers to the signal ratio; further: series mostly up to about 61 µM). An outline of the steps:
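Readout: FRET fluorescence, 405 nm excitation, 460/530 nm emission; beta-lactamase expression disrupts FRET. Cells: ME-180 stably carrying NF-kB-driven bla reporter. Compound exposure 5 hr, 37 C, 5% CO2.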

The nature of assay [4]: qHTS assay to identify small molecule agonists of the NFkB signaling pathway - cell viability counter screen (AID 1159515; calls by dose curve; further: series mostly up to about 61 µM; nearly all actives have a fitted effect of over 55% in size). Put shortly:
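Cells are seeded (2,000 NFkB-bla ME-180 per well), rested overnight, and dosed with DMSO-dissolved compounds for 5 hr at 37 C. Viability is then read by CellTiter-Glo luminescence after 30 min at room temperature.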

Assay [5] is described as follows: qHTS assay to identify small molecule agonists of the endoplasmic reticulum stress response signaling pathway (AID 1159516; active means well fitted activation curve with a large enough effect in the signal ratio in the repeat runs, not every such curve was filed as active; the % refers to the signal ratio). Put shortly:
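Cells are seeded at 1,500 per well and incubated overnight. Compounds in DMSO are added for 5 hr at 37 C, then beta-lactamase FRET substrate for 2 hr at room temperature, and fluorescence at 460 and 530 nm is measured.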

Assay [6] can be described thus: qHTS assay to identify small molecule agonists of the endoplasmic reticulum stress response signaling pathway - cell viability counter screen (AID 1159517; calls by dose curve;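 further: HeLa cells carrying an ER stress response element beta-lactamase reporter; series mostly up to about 61 µM; nearly all actives have a fitted effect of over 50% in size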). Put shortly:
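After overnight attachment, ESRE-bla HeLa cells were treated with Tox21 library compounds for 5 hr. CellTiter-Glo luminescence, read 30 min post-addition at room temperature, reported viability.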

A short description of assay [7]: qHTS assay to identify small molecule antagonists of the retinoid-related orphan receptor gamma (ROR-gamma) signaling pathway - cell viability counter screen (AID 1159520). Further: nearly all actives have a fitted effect of over 50% in size. Further: potency means the concentration at half of the fitted maximal effect. An outline of the steps: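 Cytotoxicity was read from cellular ATP (CellTiter-Glo luminescence) after 16 hr at 37 C with 1 uM doxycycline induction. The inducer was added 2 hr after compound transfer to Tet-on ROR gamma CHO cells.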

Assay [8] deals with Nuclear receptor ROR-gamma (Homo sapiens) (UniProt P51449). Description: qHTS assay to identify small molecule antagonists of the retinoid-related orphan receptor gamma (ROR-gamma) signaling pathway (AID 1159521; further: nearly all actives have a fitted effect of over 50% in size; further: potency means the concentration at half of the fitted maximal effect). An outline of the steps:
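Cells were plated, rested 4 h at 37 C, exposed to compounds for 2 h, then given 1 uM final doxycycline hyclate to induce RORγ expression. After 16 h, ONE-Glo luminescence from the ROR response element reporter was measured.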

Assay [9] can be described thus: qHTS assay to identify small molecule agonists of the AP-1 signaling pathway (AID 1159526; calls by dose curve).
Assay [10] has as its target Retinoic acid receptor RXR-alpha (Homo sapiens) (UniProt P19793). Nature of the assay: qHTS assay to identify small molecule agonists of the RXR signaling pathway (AID 1159527; calls by dose curve; further: nearly all actives have a fitted effect of over 35% in size; further: potency means the concentration at half of the fitted maximal effect). An outline of the steps:
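Cells plated at 2,000/well, rested 5 hr at 37 C, pin-dosed with DMSO compound solutions, incubated 16 hr, then loaded with B/G FRET substrate for 2 hr at RT before dual-emission fluorescence reading.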

Assay [11] in a line: qHTS assay to identify small molecule agonists of the RXR signaling pathway - cell viability counter screen (AID 1159529). Put shortly: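 Steps: seed RXR-alpha-UAS-bla HEK 293T cells in assay medium containing 2% charcoal-stripped FBS; incubate 5 hr; add compounds in DMSO; incubate 16 hr at 37 C; after the bla read, add CellTiter-Glo and read luminescence at 30 min.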
A short description of assay [12]: qHTS assay to identify small molecule antagonists of the retinoid acid receptor (RAR) signaling pathway - cell viability counter screen (AID 1159551). Further: nearly all actives have a fitted effect of over 35% in size. Put shortly:
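Cells (C3RL4) are plated, incubated overnight, dosed with compound in DMSO, then given retinol at 1 uM final. After 6 h at 37 C, CellTiter-Glo is added and luminescence read following 30 min at room temperature.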

Assay [13] can be described thus: qHTS assay to identify small molecule antagonists of the retinoic acid receptor (RAR) signaling pathway (AID 1159552; further: nearly all actives have a fitted effect of over 50% in size). An outline of the steps: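 Retinol at 1 uM final stimulated RARE-luciferase expression in C3RL4 cells exposed to test compounds for 6 hr at 37 C. Reduced luminescence, read 30 min after detection reagent, indicated pathway antagonism.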
The nature of assay [14]: qHTS assay to identify small molecule agonists of the retinoic acid receptor (RAR) signaling pathway (AID 1159553). An outline of the steps:
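Seed C3RL4 reporter cells at 1,000 per well and incubate overnight at 37 C. Add compounds in DMSO, incubate 6 hr. Add luciferase reagent, wait 30 min at room temperature, read luminescence.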

Assay [15] can be described thus: qHTS assay to identify small molecule agonists of the AP-1 signaling pathway - cell viability counter screen (AID 1159525; calls by dose curve; further: nearly all actives have a fitted effect of over 55% in size). An outline of the steps: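 Intracellular ATP by Cell Titer Glo luminescence (30 min, RT) in the same ME-180 AP-1-bla wells after the 5 h compound exposure at 37 °C. Normalised to tetra n-octyl ammonium bromide and DMSO controls.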
Assay [16] can be described thus: qHTS assay to identify small molecule antagonists of the estrogen related receptor (ERR) signaling pathway - cell viability counter screen (AID 1224818). Further: series mostly up to about 46 µM. Put shortly:
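ERR cells, 2,000/well; 6 h settle at 37 C/5% CO2; compound pin transfer (DMSO); 17.5 h at 37 C; CellTiter-Fluor, 30 min, fluorescence read.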

Assay [17] can be described thus: qHTS assay to identify small molecule antagonists of the estrogen related receptor signaling pathway with the pleiotropic PPARgamma coactivator (PGC) cell viability counter screen (AID 1224822;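 further: series mostly up to about 46 µM; viability read after 17.5 h compound exposure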). An outline of the steps: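 Multiplexed viability counter screen run in PGC/ERR cells treated with compounds for 17.5 h at 37 C; live-cell protease signal measured by CellTiter-Fluor fluorescence.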

SMILES strings stand for the structures. Inconclusive results are not listed. Some compounds were tested as several samples or in several runs, with calls that do not always agree. Activity calls are given as the source filed them. Unless noted, the call rests on the fitted dose curve; in most records, active means well fitted curve in the direction sought with a large enough effect in the repeat runs; inconclusive means weak or mixed curves; inactive means no such curve, though single readings can be large; an effect the other way counts as inactive or inconclusive.

Sequence of Retinoic acid receptor RXR-alpha (Homo sapiens) (P19793 whole entry, looked up): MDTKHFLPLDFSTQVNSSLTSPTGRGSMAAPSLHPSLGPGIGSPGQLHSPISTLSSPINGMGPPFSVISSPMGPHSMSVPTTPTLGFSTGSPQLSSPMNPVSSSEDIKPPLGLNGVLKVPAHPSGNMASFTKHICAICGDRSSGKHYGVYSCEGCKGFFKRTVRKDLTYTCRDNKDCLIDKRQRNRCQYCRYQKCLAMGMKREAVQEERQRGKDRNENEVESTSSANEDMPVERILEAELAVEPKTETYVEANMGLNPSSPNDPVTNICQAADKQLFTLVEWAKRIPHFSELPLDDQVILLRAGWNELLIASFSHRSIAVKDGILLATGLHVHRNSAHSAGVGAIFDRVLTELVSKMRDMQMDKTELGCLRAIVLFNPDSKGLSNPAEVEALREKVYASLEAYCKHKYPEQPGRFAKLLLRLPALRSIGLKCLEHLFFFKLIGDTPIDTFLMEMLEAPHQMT

Take `C[C@@H](O)[C@H]1C(=O)N2C(C(=O)O)=C(S[C@@H]3CN[C@H](C(=O)N(C)C)C3)[C@H](C)[C@H]12`: the Potency entry in assay [1], in [2], in assay [6], in assay [7], in [8] and in assay [9] was “inactive” throughout. Besides, the Potency result in assay [10], in assay [11], in assay [12], in [13] and in [14] was “inactive” each time. In addition, the compound was classed as inactive in assay [3], in [4] and in assay [5].

Regarding `CC(C)(CO)COC(=O)C(C)(C)CO`, the Potency entry in [1], in [2], in assay [6], in assay [7], in assay [15] and in assay [9] was “inactive” each time. Besides, the Potency result in [10], in assay [11], in [12], in assay [13] and in assay [14] was “inactive” throughout. Moreover, the compound was called inactive in assay [3], in assay [4] and in assay [5].

On to `CCc1ccc(O)cc1`, for which the Potency entry in [1], in assay [2], in assay [6], in assay [7], in assay [8] and in assay [9] was “inactive” in each case. Besides, the Potency entry in [10], in assay [11], in assay [12], in [13] and in assay [14] was “inactive” in each case. Further, the compound was called inactive in assay [3], in [4] and in [5].

As for `O=C1N=C(O)CN1/N=C/c1ccc(-c2ccc([N+](=O)[O-])cc2)o1`, the Potency result in assay [1], in assay [2], in [6], in assay [7], in assay [8] and in assay [9] was “inactive” each time. The Potency entry in [11] and in assay [12] was “inactive” in each case. Also, the compound was classed as inactive in assay [3], in assay [4] and in [5].

On to `CCc1ccccc1O`, for which the Potency result in [1], in assay [2], in assay [6], in assay [15], in [9] and in assay [11] was “inactive” throughout. Further, the Potency result in assay [12], in assay [13] and in assay [14] was “inactive” each time. Further, the call in [3] and in [4] was inactive. Also, the Potency in assay [7] is 60.8 µM (active) and inactive; in [8], 30.5 µM (active) and inactive; in assay [10], 5.47 µM (active) and inactive.

For `Nc1nc2ncc(CNc3ccc(C(=O)N[C@@H](CCC(=O)O)C(=O)O)cc3)nc2c(=O)[nH]1`, the Potency entry in assay [1], in assay [2], in assay [6], in [7], in [8] and in assay [15] was “inactive” throughout. The Potency result in assay [9], in assay [10], in [11], in [12], in [13] and in [14] was “inactive” each time. Also, the compound was called inactive in [3], in assay [4] and in assay [5].

Consider `CCCCCCCCCCCCOCC1CO1` (stereo not drawn), for which the Potency entry in assay [1], in [2], in assay [6], in assay [7], in [8] and in [15] was “inactive” throughout. Also, the Potency entry in [9], in [10], in assay [11], in [12], in assay [13] and in assay [14] was “inactive” each time. Besides, the compound was classed as inactive in assay [3], in assay [4] and in assay [5].

Take `CC(=O)[C@@]1(O)CC[C@H]2[C@@H]3CCC4=CC(=O)CC[C@]4(C)[C@H]3CC[C@@]21C`: the Potency entry in assay [1], in assay [2], in assay [6], in [7], in assay [8] and in assay [15] was “inactive” each time. In addition, the Potency entry in [9], in assay [11], in assay [12], in assay [13] and in assay [14] was “inactive” each time. Moreover, the compound was called inactive in assay [3], in [4], in assay [5], in assay [16] and in assay [17].

In the case of `C=C(C)C(=O)OCCC[Si](OC)(OC)OC`, the Potency result in assay [1], in assay [2], in assay [6], in assay [7], in assay [8] and in assay [15] was “inactive” throughout. Further, the Potency entry in assay [9], in assay [10], in assay [11], in assay [12], in assay [13] and in assay [14] was “inactive” throughout. For the same compound, the compound was called inactive in [3], in assay [4] and in assay [5].
